From the supplement of paper PMC10127200 come the findings set out here.

The structures appear in SMILES notation. Structures can show the parent of a compound that is named as a salt.

The experiment relates to FB. Description: Euclidean distance of Cell Painting phenotypic profile (signed KS, 77 features) to DMSO centroid (dimensionless distance); 5 or 10 uM (library dependent); higher = stronger phenotypic change vs DMSO (phenoactivity). Particulars: 48 h. Summed up: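 Five cancer lines, together with a healthy fibroblast line, received library compounds for 48 h at a library-dependent 10 or 5 uM and 0.1% DMSO final. Harmony then derived 77 features from confocal 20X images (9 fields/well) of the stained cells, scoring each as a signed Kolmogorov-Smirnov statistic against same-plate vehicle wells. After plate-position correction, correlation weighting and replicate averaging at the top dose, phenoactivity was taken as each profile's Euclidean distance to the median vehicle profile.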
On to `CC[C@H]1OC(=O)[C@@](C)(F)C(=O)[C@H](C)[C@@H](O[C@@H]2O[C@H](C)C[C@H](N(C)C)[C@H]2O)[C@](C)(OC)C[C@@H](C)C(=O)[C@H](C)[C@H]2N(CCCCn3cc(-c4cccc(N)c4)nn3)C(=O)O[C@]12C` [Solithromycin], for which the Euclidean distance was found to be 1.86.

`CN1CCCC(n2nc(Cc3ccc(Cl)cc3)c3ccccc3c2=O)CC1` (stereo not drawn) [Azelastine HCl] registered an Euclidean distance of 2.15. To `C[C@H](O)[C@H](O)[C@H]1CNc2[nH]c(N)nc(=O)c2N1` [Sapropterin Dihydrochloride] belongs 0.819; to `CN(C)c1ccc(C(=C2C=CC(=[N+](C)C)C=C2)c2ccc(N(C)C)cc2)cc1` [Crystal Violet], 2.46. Under `Cc1cccc(-c2[nH]c(C(C)(C)C)nc2-c2ccc3c(c2)OCO3)n1` stands 2.17; under `CCCCC1=NC2(CCCC2)C(=O)N1Cc1ccc(-c2ccccc2S(=O)(=O)Nc2noc(C)c2C)c(COCC)c1`, 0.872; under `COC(c1ccccc1)(c1ccccc1)[C@H](Oc1nc(C)cc(C)n1)C(=O)O` [Ambrisentan], 0.718. Compound `CCN1CCC[C@H]1CNC(=O)c1cc(S(N)(=O)=O)ccc1OC` [Levosulpiride] came in with an Euclidean distance of 0.991. To `CCCOC(C(=O)OC1CCN(C)CC1)(c1ccccc1)c1ccccc1` [Propiverine hydrochloride] belongs 1.33; to `O=C(O)CCC(=O)c1ccc(-c2ccccc2)cc1` [Fenbufen], 0.916.

As to `O=C(Nc1ccccc1Br)N[C@@H]1CCN(c2ccc(C(F)(F)F)cn2)C1`, the Euclidean distance turned out to be 0.9. Turning to `C[C@]12CC[C@H](O)CC1=CC[C@@H]1[C@@H]2CC[C@]2(C)C(n3cnc4ccccc43)=CC[C@@H]12` [Galeterone], the Euclidean distance is 1.35. Under `O=C1NC(=O)C(c2ccccc2)(c2ccccc2)N1` [Phenytoin] stands 1.34.

In turn, `O=C(O)CCCN1CCC(O[C@@H](c2ccc(Cl)cc2)c2ccccn2)CC1` [Bepotastine] registered an Euclidean distance of 0.639. Under `CCC[C@@H]1C[C@@H](C(=O)N[C@@H]([C@H]2O[C@H](SC)[C@H](O)[C@@H](O)[C@H]2O)[C@@H](C)O)N(C)C1` [Lincomycin HCl] stands 1.01; under `CCCCCCCN(CC)CCCC(O)c1ccc(NS(C)(=O)=O)cc1` (stereo not drawn) [Ibutilide Fumarate], 1.27; under `CCCCCCCCCC(=O)OC1(c2ccc(Cl)cc2)CCN(CCCC(=O)c2ccc(F)cc2)CC1` [Haloperidol Decanoate], 0.816.

For the compound `Nc1ccc(S(=O)(=O)c2ccc(N)cc2)cc1` [Dapson], the Euclidean distance was 1.64. To `CC(=O)OCC(=O)[C@@]12N=C(C)O[C@@H]1C[C@H]1[C@@H]3CCC4=CC(=O)C=C[C@]4(C)[C@H]3[C@@H](O)C[C@@]12C` [Deflazacort] belongs 2.04; to `COCCNCCc1cccc(Nc2ncc3c(n2)-c2ccccc2[C@H](c2ccccc2F)C3)c1` [Derazantinib(ARQ-087)], 3.69; to `CC(C)/N=c1\cc2n(-c3ccc(Cl)cc3)c3ccccc3nc-2cc1Nc1ccc(Cl)cc1` [Clofazimine], 1.7. To `COc1ccc(Cl)cc1NC(=O)Nc1cc(C)nc2ccccc12` belongs 1.02; to `Cc1cccc(-c2[nH]c(C(C)(C)C)nc2-c2ccc3nccnc3c2)n1`, 0.884; to `O=S(=O)(O)c1cc(O)ccc1O` [Ethamsylate], 1.11.

The compound `CCOC(=O)c1ccc(N2NC(=O)C(=Cc3ccc([N+](=O)[O-])o3)C2=O)cc1` came in with an Euclidean distance of 0.999. To `CN(CCCCCCCCCCN(C)C(=O)Oc1cccc([N+](C)(C)C)c1)C(=O)Oc1cccc([N+](C)(C)C)c1` [Demecarium Bromide] belongs 1.07; to `O=[N+]([O-])c1cn2c(n1)OC[C@@H](OCc1ccc(OC(F)(F)F)cc1)C2`, 1.12. As to `COc1cc2nccc(Oc3ccc(NC(=O)C4(C(=O)Nc5ccc(F)cc5)CC4)cc3)c2cc1OC` [Cabozantinib malate (XL184)], the Euclidean distance is 2.84. `Cc1cnc(Nc2ccc(N3CCN(C)CC3)cc2)nc1Nc1cccc(S(=O)(=O)NC(C)(C)C)c1` returned an Euclidean distance of 3.58.

As for `Cc1cc(O)c(C(=O)N[C@@H](C(=O)N[C@@H]2C(=O)N3C(C(=O)O)=C(CSc4nnnn4C)CS[C@H]23)c2ccc(O)cc2)cn1` [Cefpiramide sodium], the Euclidean distance was 1.17. Under `CCCCCCCCCCCCCCCCOP(=O)([O-])OCC[N+](C)(C)C` [Miltefosine] stands 1.39.

Consider `CCCc1cc(=O)[nH]c(=S)[nH]1` [Propylthiouracil], for which the Euclidean distance was 1.4. To `CC(NC(=O)c1ccccc1/N=C/c1c(O)ccc2ccccc12)c1ccccc1` (stereo not drawn) [Sirtinol] belongs 0.99.
